Here are results for 9 molecules from PubChem BioAssay (NCATS).

Results filed as inconclusive are left out. Entries that show only a call come without a potency. Unmarked numbers belong to inactive results. Calls of active or inactive are those of the source. Calls come from the whole dose curve; as a rule, active = well fitted inhibition curve with a large enough effect; inconclusive = small, poorly fitted or top-dose-only effect; inactive = flat fitted curve, though single readings scatter.

The nature of this assay: P-glycoprotein substrates identified in KB-8-5-11 adenocarcinoma cell line, qHTS therapeutic library screen (AID 1346987). For activity change, negative = cytotoxicity: series mostly up to about 44 µM. Note: nearly all actives have a fitted effect of over 65% in size. An outline of the steps: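 Human cervical adenocarcinoma KB-8-5-11 cells, selected in colchicine to over-express P-gp and assayed without it, were exposed for 72 h to titrated compounds. An ATP-based luminescent viability signal gave AC50.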

As for `N#CCc1ccc(O)cc1O[C@@H]1O[C@H](CO)[C@@H](O)[C@H](O)[C@H]1O`, the Potency result is “inactive”.
Regarding `CC(=O)O[C@]1(C(C)=O)CC[C@H]2[C@@H]3CCC4=CC(=O)CC[C@]4(C)[C@@]3(F)[C@@H](O)C[C@@]21C`, the Potency result is “inactive”.
With `C=CC(C)(O)CC/C=C(/C)C(=O)OC1C(OC2OCC(OC3OC(CO)C(O)C(O)C3O)C(OC3OCC(O)C(OC4OC(C)C(O)C(O)C4O)C3O)C2O)COC(OC(=O)C23CCC(C)(C)CC2C2=CCC4C5(C)CCC(OC6OC(CO)C(OC7OC(CO)C(O)C(OC8OCC(O)C(O)C8O)C7O)C(O)C6O)C(C)(C)C5CCC4(C)C2(C)CC3O)C1O` (centres undefined), the activity change, negative = cytotoxicity is -0.997% [at 5.11 µM].
As to `C/C=C(\C)C(=O)O[C@@H](C)[C@H]1CC[C@]2(O)C3CCC4C[C@@H](OC5CC(OC)C(OC6CC(OC)C(OC7CC(OC)C(OC8OC(C)C(OC9OC(CO)C(O)C(O)C9O)C(OC)C8O)C(C)O7)C(C)O6)C(C)O5)CC[C@]4(C)C3[C@H](O)[C@@H](O)[C@]12C` (some centres undefined), the activity change, negative = cytotoxicity was 2.39% [at 9.29 µM].
In the case of `CC(=O)NC(C(=O)OC1CCC(C)(C)C2CC=C3C(=O)OCC3(O)C12C)C(C)C` (centres undefined), the Potency entry is “inactive”.
On to `CC1=CC(=O)OC(C)(CC(C)(O)C(=O)O)C1` (centres undefined), for which the Potency result is “inactive”.
For the molecule `CC1(C)CCCC2(C)C1C(O)C=C(CO)C2(O)C(=O)O` (centres undefined), the Potency entry was “inactive”.
Consider `COC(=O)C1=CO[C@@H](O[C@@H]2O[C@H](COC(=O)/C=C/c3cc(OC)c(O)c(OC)c3)[C@@H](O)[C@H](O)[C@H]2O)[C@@H]2C(CO)=CC[C@H]12`, for which the Potency entry is “inactive”.
`O=C(/C=C/c1ccc(O)cc1)OCC1=C[C@@H](O)[C@@H]2C=CO[C@@H](O[C@@H]3O[C@H](CO)[C@@H](O)[C@H](O)[C@H]3O)[C@H]12`: the Potency result is “inactive”.
